According to PubChem BioAssay (NCI):
About 83,000 compounds went through this panel and 20% of them were active in at least one assay; those are over-represented in the sample as a whole.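 Step 1: grow cells in 96-well plates. Step 2: add test compound at a single concentration. Step 3: incubate 48 h. Step 4: record percent growth.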 Unmarked numbers belong to inactive results. Activity calls are given as the source filed them.

These compounds were tested on UO-31 renal (assay: NCI-60 one-dose screen, 48 h (100 = growth as untreated, 0 = no growth, -100 = all killed)). Conditions: 10 µM unless noted.
Protocol: Growth inhibition of the UO-31 human tumor cell line is measured as a screen for anti-cancer activity. Cells are grown in 96 well plates and exposed to the test compound for 48 hours. Compounds are tested at a single concentration, which is 10^-5 M for most compounds. The reported endpoint is percent growth (GI% or GIPRCNT), where numbers from 0 - 100% represent growth inhibition, and numbers from -100% - 0 represent cell death. For example, a value of 40 represents 60% growth inhibition. A value of 0 means no net growth occurred over the course of the experiment. A value of -40 indicates 40% of cells at the beginning of the experiment died by the end of the experiment. A value of -100 means all cells are dead at the end of the experiment.
NCI-60 Human Tumor Cell Lines Screen was performed using the standard one-dose NCI protocol, which is described in more detail at https://dtp.cancer.gov/discovery_development/nci-60/default.htm.
Compounds with GIPRCNT values below 10 were considered active. Activity score was based on GIPRCNT using the following formula: […]
Score is 0 for GIPRCNT values of 100 or above, 50 for GIPRCNT values of 0, and 100 for GIPRCNT values of -100.

Row | SMILES | growth
1 | CC(C)(C)c1nn(-c2ccccc2)c2c1C(=O)CSC(c1ccccc1Cl)N2 (stereo not given) | 29.2%
2 | COc1cccc(/C(C)=N/NC(=O)CSc2nc3ccccc3c(=O)n2CCc2ccc(S(N)(=O)=O)cc2)c1 | 98.9%
3 | COc1ccc(CNc2c3ccccc3nc3ccccc23)cc1F | 13.5%
4 | O=C(CCCN1CCC(O)(c2ccc(Br)cc2)CC1)c1ccc(F)cc1 | 45.6%
5 | C/C(=N\Nc1ccc([N+](=O)[O-])cn1)c1ccc(N)cc1 | 87.7%
6 | O=C(CCCCCCN1CC(=O)N2[C@@H](c3ccc(Cl)c(Cl)c3)c3[nH]c4ccccc4c3C[C@H]2C1=O)NO | 57%
7 | CC(=O)c1ccc(N2C(=O)c3ccc(Oc4ccccc4)cc3C2=O)cc1 | 92.5%
8 | COc1cnc2c(c1)C(=O)c1c-2n(CCCN2CCCC2)c(=O)c2cc(Cl)ccc12 | 15.9%
9 | COc1ccc(/C=N/NC(N)=S)c(OC)n1 | 95.2%
10 | O=C(O)c1ccccc1Oc1cc(-c2ccco2)nc(OCCN2CCOCC2)n1 | 87.6%
11 | Nc1ncnc2c1N=C(c1ccc3c(c1)OCO3)CC(c1ccc(Cl)cc1)N2 (stereo not given) | 55.8%
12 | CCOC(=O)c1cc(C(=O)OCC)c(C)nc1C | 96.5%
13 | CCc1onc(-c2ccc(OC)cc2)c1-c1ccccc1OCCN(CC)CC | 56.8%
14 | NC(N)=N/N=C/c1cccc(Cl)c1Cl | 66.3%
15 | CCCCOc1nc2ccc(C)cc2cc1/C=C/C(=O)/C=C(O)/C=C/c1cc2cc(C)ccc2nc1OCCCC | 97.7%
16 | CC(=O)C1CCC2C3CC(C)=C4CC(O)CCC4(C)C3CCC12C (stereo not given) | 87.7%
17 | O=c1c2cc(Cl)ccc2oc2ccc(OCCCCCN3CCCCCC3)cc12 | 78.6%
18 | Nc1c(C(=O)Nc2ccccc2)sc2nc3c(cc12)C(=O)CCC3 | 71.1%
19 | O=C1/C(=C/c2ccccc2)SC(=Nc2ccccc2)N1Nc1ccccc1 | 14.8%
20 | Cc1cccc2nc3ccccc3c(Nc3ccc(NS(C)(=O)=O)cc3)c12 | 21.6%

Row | SMILES | growth
21 | COc1cccc(C2C(C#N)=C(N)Oc3cc4c(cc32)OCO4)c1 (stereo not given) | 39.3%
22 | COc1cc2ccc(C(C)=O)cc2cc1OC | 72.4%
23 | CCCCCCCCCCCCCCCCCC(=O)OCCCCCCCCCCCCC | 95%
24 | C=C(C)[C@@H]1CC[C@]2(C(=O)NS(=O)(=O)c3ccccc3)CC[C@]3(C)[C@H](CC[C@@H]4[C@@]5(C)CC[C@H](OC(=O)NS(=O)(=O)c6ccccc6)C(C)(C)[C@@H]5CC[C@]43C)[C@@H]12 | 8.04% (active)
25 | CN(C)CCNC(=O)n1cc(-c2ccncc2)c(-c2cc(O)cc(Cl)c2)n1 | 104%
26 | C[Si](C)(C)C(c1ccccc1)c1ccccc1 | 82.3%
27 | O=C(Nc1ccc(-n2ccc3c(NC(=O)c4ccccc4)nccc32)cc1)c1ccc(N2CCOCC2)c(C(F)(F)F)c1 | 0.765% (active)
28 | Oc1c(C(Nc2ccccc2Br)c2ccccc2)ccc2cccnc12 (stereo not given) | 16.8%
29 | Oc1ccccc1-c1nnc(COc2ccc(Cl)cc2Cl)o1 | 30.2%
30 | C=C1C(=O)O[C@H]2[C@H]1CC/C(COC(=O)NCc1[nH]nc3ccccc13)=C\CC[C@@]1(C)O[C@@H]21 | 71.5%
31 | COc1ccc(/C(C)=N/NC(=O)c2ccc(S(C)(=O)=O)cc2)cc1OC | 91.9%
32 | Cc1ccc(C(=O)CC(=O)C(F)(F)C(F)(F)C(F)(F)F)s1 | 74.9%
33 | COc1ccc2c(c1)C1=NN(C(=O)CO)[C@H](c3ccc(OC(F)(F)F)cc3)[C@@H]1CC2 | 53.5%
34 | COc1ccc(NC(=O)Cn2c(=O)sc3c(-c4ccc(Cl)cc4)cc(-c4ccc(Cl)cc4)nc32)cc1 | 81.4%
35 | Oc1ccc(-c2nc3ccccc3s2)cc1CN(Cc1ccccn1)Cc1ccccn1 | -31.8% (active)
36 | c1ccc(CCn2cccc2)nc1 | 94.3%
37 | C=CCOc1ccc2c(C)cc(=O)oc2c1 | 115%
38 | O=C(/C=C/c1ccccc1)c1c[nH]c2ccccc2c1=O | 4.93% (active)
39 | N/N=C(\C(=N\N)c1ccccc1)c1ccccc1 | 73.6%
40 | COc1ccc(-c2nn(C(=O)NCCN(C)C)cc2-c2ccncc2)cc1Cl | 52.6%
